Test results: the supplement of paper PMC10338343
± gives the standard deviation.

What follows are sequences tested on MILI (PIWIL2) piRISC loaded with piRNA #1 (26 nt) (assay: pre-steady-state target cleavage rate (min^-1); guide: piRNA #1 5'p-UGAGGUAGUAGGUUGUAUAGUAUCCA; MIWI and MILI are mouse PIWI proteins and EfPiwi is from a freshwater sponge; tags in brackets are library labels; higher = faster piRNA-guided slicing of the target). Conditions: auxiliary factor: 500 nM mouse GTSF1.
Summary of the method: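 Cleave-'n-Seq reactions paired 0.1 nM transcribed, DNA-blocked target RNA library with 1 nM active affinity-purified piRISC holding one synthetic guide, plus or minus 500 nM GTSF1 partner protein, in HEPES–potassium acetate buffer at 33 °C for 0–8 or 0–960 min. After sequencing of uncleaved targets and normalisation to depth and weakly complementary targets, the pre-steady-state cleavage rate was taken from a burst-and-steady-state fit. Three trials were pooled, and k3 was capped at 0.0001 min^-1.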

| Sequence | pre-steady-state target cleavage rate |
| --- | --- |
| GGAGAGGAUACUAUACAACCUACUACCCA | 0.0505 ± 0.014 |
| GGAGUGGUUACAAUACAACCUACUACCUCA | 0.172 ± 0.011 |
| GGAGUGGAUACUAUACAACCUACUACCCA | 0.0544 ± 0.013 |
| GGAGACGAUACUAUUCAACCUACAACCUCA | 0.103 ± 0.013 |
| GGAGUGGUUACUAUACAACCUACUUCCUCA | 0.0036 ± 0.002 |
| GGAGACCAUAGUAUACAUCCUACUACCUCA | 0.19 ± 0.014 |
| GGAGUGGAUACUAAACAACCUACUACCUGA | 0.0827 ± 0.012 |
| GGAGUGGAUAUAUACAACCUACUACCUCA | 0.152 ± 0.01 |
| GGAGACGAUACUAUACAACCUACUACCAUCA | 0.134 ± 0.013 |
| GGAGUGGUUACUAUACAACCUACUAGCUCA | 0.0259 ± 0.0059 |
| GGAGAGGAUACUACUACAACCUACUACCUCA | 0.15 ± 0.016 |
| GGAGACGUAUCUAUACAACCUACUACCUCA | 0.156 ± 0.015 |
| GGAGAGGAUACUAUACAACCUACUACCUCA [g2:g25:cont:t1A] | 0.206 ± 0.017 |
| GGAGACCUUAGAAUACAACCUACUACCUCA | 0.011 ± 0.004 |
| GGAGUGGAAACUAUACAUCCUACUACCUCA | 0.275 ± 0.024 |
| GGAGAGGAUACUAUACAACCUACUACCUA | 0.104 ± 0.013 |
| GGAGUGGAUACUAUACAAGCUACUACCACA | 0.133 ± 0.012 |
| GGAGACCAUUCUAUACAACCUACAACCUCA | 0.13 ± 0.013 |
| GGAGUGGAUAGUAUACAACCUACUACCUCA | 0.0868 ± 0.0069 |
| GGAGAGGAUACUAUACAACCUACAACCACA | 0.00451 ± 0.0037 |

| Sequence | pre-steady-state target cleavage rate |
| --- | --- |
| GGAGAGGAUACUAAACAACCUACUACCUGA | 0.0485 ± 0.011 |
| GGAGAGGAUGCUAUACAACCUACUACCUCA | 0.151 ± 0.018 |
| GGAGACGAUACUUAACAACCUACUACCUCA | 0.134 ± 0.013 |
| GGAGACCUUACUUAUACAACCUACUACCUCA | 0.0994 ± 0.014 |
| GGAGACCAUUCUAUACAACCUAGUACCUCA | 0.0977 ± 0.022 |
| GGAGACGAUACUAUACAACGUACUACCUGA | 0.0157 ± 0.0045 |
| GGAGAGGAUACUAUACAACCUUCUACCACA | 0.00472 ± 0.0023 |
| GGAGACCAUACUAUACAACUACUACCUCA | 0.0423 ± 0.0075 |
| GGAGACCUUACUAUACAACCUAGUACCUCA | 0.0616 ± 0.011 |
| GGAGACCAUACUAUACUACCUACUACGUCA | 0.104 ± 0.017 |
| GGAGACCUAUGUAGUACAACCUACUACCUCA | 0.00758 ± 0.0032 |
| GGAGACGAUACUAUACAAGCUACUUCCUCA | 0.167 ± 0.016 |
| GGAGUGGAUACUAUUCAUCCUACUACCUCA | 0.265 ± 0.016 |
| GGAGUGGAUAGUAUACAACGUACUACCUCA | 0.0168 ± 0.0038 |
| GGAGAGGCUACUAUACAACCUACUACCUCA | 0.182 ± 0.017 |
| GGAGUGGAUACUAUACAACCUAUACCUCA | 0.0048 ± 0.002 |
| GGAGACGAUACUUAUCAACCUACUACCUCA | 0.148 ± 0.013 |
| GGAGACCUUACUAUACAACCUACUAGCCUCA | 0.181 ± 0.018 |
| GGAGUGGAUACUAAACAUCCUACUACCUCA | 0.242 ± 0.013 |
